± gives the standard deviation.
system: EfPiwi piRISC loaded with L1MC piRNA (26 nt); assay: pre-steady-state target cleavage rate (min^-1); auxiliary factor: none (no Gtsf1); guide: L1MC piRNA 5'p-UAACUAAAUACUAUGCAAGCUGUAGG; MIWI and MILI are mouse PIWI proteins and EfPiwi is from a freshwater sponge; tags in brackets are library labels; higher = faster piRNA-guided slicing of the target
Method: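 Cleave-'n-Seq: a library of target RNAs (target site in constant flanks) at […] was incubated with 1 nM active freshwater sponge Ephydatia fluviatilis Piwi piRISC (synthetic 5'-monophosphorylated piRNA guide) with or without 500 nM EmGtsf1 at 33 °C for 1 min to 16 h. Uncleaved targets were sequenced and the pooled three trials fitted to a burst-and-steady-state model to give the pre-steady-state cleavage rate (min^-1). Sequence is the target site only. Fits with R² ≤ 0 are excluded.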

Sequence	pre-steady-state target cleavage rate
UCCUGGAUGUGCUUGCAAAGUAUUUUGUUA	< 0.0001
UCCUGGAUGUCGAUGCAUAGAAAUUAGUUA	< 0.0001
UCCUGGAUGUCGAACGUUAGUAUUUAGAUA	< 0.0001
UCCUGGAUCACGUUGCAUAGUAUUUAGAAA	< 0.0001
UCCUGGAUGUCGAAGCAUAGUAUUUACUAA	< 0.0001
UCCUCGUACAGCUUGCAUAGAAUUUAGUUA	0.00853 ± 0.0037
UCCUCCUACAGCUUGCAUAGGAUUUAGUUA	0.00638 ± 0.0035
UCCUGGAUGUCGAACGUAUCUAUCUUAGUUA	< 0.0001
UCCUGGAUGUCGAACGUAUCUAUUUAGAAA [g4:g10:cont:t1A]	< 0.0001
UCCUGGAAGUGCUUGCAUAGUAUUUAGAAA	< 0.0001
UCCUGGAUCAGCUUGCAUAGUAGUUAGUUA	0.0324 ± 0.012
UCCUGGAUGUCGAAGCAUAGUAUUUAGGUA	< 0.0001
UCCUGGAUGAGCUUGCAAAGUAUAUAGUUA	< 0.0001
UCCUGGAUCAGCUUGCAUAGCAUUUAGUUA	0.00546 ± 0.0038
UCCUCCUACAGCUUCCAUAGUAUAUAGUUA	< 0.0001
UCCUGGAUGUCGAAGCAUAGUAUUUAGUCA	< 0.0001
UCCUGGAUCAGGAAGCAUAGUAUUUAGAAA	< 0.0001
UCCUGCUACAGCUUGCAUACAUUUUAGUAA	< 0.0001
UCCUGGAUGUCGAACGUUAGUUUAUAGUUA	< 0.0001
UCCUGCUAGAGCUUGCAUAGUAUUUAGAAA	< 0.0001

Sequence	pre-steady-state target cleavage rate
UCCUGGAUGUCGAACGUUAGAAUUUUGUUA	< 0.0001
UCCUGGAUGUCGAAGCAUAGUAUUUUGAUA	< 0.0001
UCCUGGAUCAGCUUGCAUAGUACUUAGUUA	0.0113 ± 0.0052
UCCUGGAUGAGCUUGCAUAGUAUUAUAGUUA	0.0249 ± 0.011
UCCUGGAUGUCGAACCUUAGUAUUUAGUUA	< 0.0001
UCCUGGAUGUCGAACGUAUGUAUUUAUUA	< 0.0001
UCCUGGAUGUCGAACCAUAGUAGUUUAGUUA	< 0.0001
UCCUCCUACAGCUUCGUUAGUAUUUAGAAA	< 0.0001
UCCUGGAUGUCGAUGCAUCAGUAUUUAGUUA	< 0.0001
UCCUGGAUGUCGAACGUAUGUGAUUUAGUUA	< 0.0001
UCCUGGAUGUCCUUGCUAAGUAUUUAGUUA	< 0.0001
UCCUGGAUGUCGAAGCAUAGUAUUUAGCUA	< 0.0001
UCCUGGAUGUCGAUGCAGUAGUAUUUAGUUA	< 0.0001
UCCUGGAACAGCUUGCAUUCUAUUUACAAA	< 0.0001
UCCUGGAUGUCCUUGCAUAGUUUUUAGUAA	< 0.0001
UCCUGGAUGUCGAACGUAUGUUAUUAGUUA	< 0.0001
UCCUGGAUGUCGAAGCUUAGUAUUUAGUAA	< 0.0001
UCCUGGAUCUGCUUGCAUAGUAUAUAGUUA	0.011 ± 0.0069
UCCUGGAUCAGCUUGCAUAGUAGUUUAGUUA	0.011 ± 0.0045
UCCUGGAUGUCGAAGCAUAGUAUAUACUUA	< 0.0001

Source: the supplement of paper PMC10338343
